Experimental data: the supplement of paper PMC12632987
The full ranking holds about 2,300 sequences; the median of “median log2 fold change of GCK-ALFA target abundance (FLAG IP / Myc IP barcode read proportion)” is about 0.095, and the lowest 2% start at about -0.47. Shown is part of a subset that was picked to be rich in the lowest values.

B1: LC3A_3_1395 (protein)
chain: FEEIRKETIEYLKKAGKSEEVIKAAEEALELLEKRGYLEAAKTFLEELKKMKDVSDELLLWFLNEVINYLKTNDDDEETVIKKIKEFATIVKNESEIEEL
B2: LC3A_147_483 (protein)
chain: MRIDIDALIKGEETVEEFIERLEEKKEELEEEGVEVELEIEVEEVEEGVYYLKVTVTIKAETKEKEKEAADKIIDTIEEFEEENKDKVLGVLISVEEIEE
B3: LC3A_28_1260 (protein)
chain: SELEKNIEAAIAEVKEAVAKGEEAVVTIKVPAGITEEEVEKVIETMEKIAELGKSLPSVTIIVDVEKGVKQEHIDKLVDKGEELEKKYPNLTVIFALEEE
B4: LC3A_45_1982 (protein)
chain: MWEATIDLLVPRELAEEAYAILKEAGAELVARHGDDLKVDWDALDASYEASRDEEEVYLRLNIYHPDKQVALDSAVEIVDRLEERLGRKVAAIISVKEVP
B5: LC3A_23_600 (protein)
chain: MVTVEADHVVKNDPELAEEKTKKLLEEIKKILEKNKDYIKDYKIEVEFYTDEDGNTVVRITVTVKVKDDPEKAQEIANELISAFDEILPDAVIAYDVEED
B6: LC3A_28_836 (protein)
chain: SFAEEEIKKAKKALEKAKETKEDVVVEVVIKSTMTPEEAQYIMDELEKEVSKLPKDVKVSIVFLAEEPVDPEVLQTIADGGDEIEEKYPNVTVIIALPEE
B7: LC3A_28_985 (protein)
chain: SAMEERLAAALAEAKAAAAAGEATVITIEVPSTATEEDIEKAVAALKEIGEILKGVKGSAIVVDLESGVPEEHIRKLADAGEEVEKANPDVSVIFALDED
B8: LC3A_141_362 (protein)
chain: AVKKKTYTYTATTYDEALKVAEEIGKEIKKFMEETGAEEVKVTVTITSYNEKTGEVTTETDTYTVTKENLDLFIEGLEIDLLSAFDKGADKIVVKVTIET

Biological target: MAP1LC3A, Q9H492
Test: median log2 fold change of GCK-ALFA target abundance (FLAG IP / Myc IP barcode read proportion) (log2 ratio); each designed protein is fused to an ALFA-tag nanobody in HEK293 cells to bring the named protein to FLAG-tagged glucokinase (GCK); Myc marks an untargeted standard; higher = target protein stabilised (more abundant)
Conditions: target protein: 3xFLAG-MCP-GCK-ALFA reporter; HEK293 landing pad (RPLP)
Summary of the method: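 An ALFA-nanobody-fused binder library was recombined into HEK293 landing-pad cells and induced with 2 μg mL^−1 doxycycline. Cells were transfected with a plasmid expressing a FLAG-tagged target and a Myc-tagged standard. After 48 h, lysates underwent anti-FLAG and anti-Myc immunoprecipitation, and circular RNA barcodes were reverse transcribed, amplified and sequenced. Target abundance is the per-binder median log2 ratio of FLAG to Myc barcode read proportions. Barcodes needed ≥10^−7 proportion in both replicates, binders ≥3 barcodes per replicate, and a 10^−6 pseudocount was added; the two replicates were pooled.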

Question: For B1, which “median log2 fold change” value is on record?
Answer: 0.436

Question: B2 was tested. Which “median log2 fold change” value did it give?
Answer: -0.904

Question: For B3, which “median log2 fold change” value is on record?
Answer: -0.13

Question: How did the “median log2 fold change” value turn out when B4 was run?
Answer: 0.0214

Question: Which “median log2 fold change” value does the source give for B5 here?
Answer: -0.566

Question: Which “median log2 fold change” value does the source give for B6 here?
Answer: 0.111

Question: For B7, which “median log2 fold change” value is on record?
Answer: -0.274

Question: B8 was tested. Which “median log2 fold change” value did it give?
Answer: -0.96
